Test results as given in PubChem BioAssay AID1076 (NMMLSC, 2008).
The source made the active and inactive calls.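 How the source made its calls: active means cell event count below 40, meaning activity score above 60 where score is 100 minus count; inactive means the rest.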

Test: cytotoxicity in LNCaP prostate cells – cell-based, cell event count, single point, cytotoxicity control for prostate differentiation activator project, confirmation (AID 1076);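 further: counts scatter-gated live cells after medium removal discards detached dead cells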
Conditions: LNCaP cell loss, flow cytometry event count, 4 d, stronger effect = lower value

Row | SMILES | cell event count (at 100 µM) | cell event count (event count, at 10 µM)
1 | CCOC(=O)c1c(-c2ccc(C)o2)csc1NC(=O)CN1CCN(CC)CC1 | 27 (inactive) | 170
2 | O=C(NCCc1c[nH]c2ccccc12)C(F)(F)C(F)F | 111 (inactive) | 118
3 | CCOC(=O)c1cc2c(=O)n3ccccc3nc2n(CCCOC)c1=NC(=O)c1cccnc1 | 223 (inactive) | 144
4 | COc1ccc(-c2cc(C(F)(F)F)nc(N3CCN(c4ccc(F)cc4)CC3)n2)cc1OC | 184 (inactive) | 96
5 | Cc1cccc(-c2nsc(SCC(=O)Nc3nccs3)n2)c1 | 144 (inactive) | 169
6 | COc1ccc(-c2cc(C(F)(F)F)nc(N3CCN(Cc4ccccc4)CC3)n2)cc1OC | 152 (inactive) | 376
7 | Cc1ccccc1CS(=O)(=O)CCC(=O)NCCCN1CCN(c2ccccc2F)CC1 | 108 (inactive) | 71
8 | CCN1CCN(CCNC(=O)C2CCCN(Cc3nc(-c4cccc(Cl)c4)oc3C)C2)CC1 (stereo not drawn) | 14 (inactive) | 141
9 | Nc1cccc2cnccc12 | 241 (inactive) | 168
10 | Cc1onc(-c2ccccc2Cl)c1C(=O)N(C)C1CCCCC1 | 25 (inactive) | 188
11 | O=C(Cn1cc2c(n1)CCCC2)NCCCN1CCN(c2ccccc2F)CC1 | 94 (inactive) | 102
12 | O=C(NCCCN1CCN(c2ccccc2F)CC1)C1CCC(=O)N1C1CCCC1 (stereo not drawn) | 60 (inactive) | 62
13 | CC(C)n1c(=S)[nH]c2c1c(=O)[nH]c(=O)n2C | 221 (inactive) | 146
14 | N#CC1=C(N)OC2=C(C(=O)CCC2)C1c1ccc(OC(=O)N2CCOCC2)cc1 (stereo not drawn) | 293 (inactive) | 223
